# Results with a measured potency or affinity are listed apart. A number with no mark means an inactive call. How the calls were made is not given here.
# Assay: COV434 cell viability loss – plate reader, dry powder, SA7, cytotoxicity control for PAX8 inhibitor project, dose response (AID 743145)
# Details: series mostly up to 35 µM; activity change, negative = cytotoxicity: at the top concentration
row,SMILES,"activity change, negative = cytotoxicity"
1,COc1ccc(S(=O)(=O)Nc2ccc3c(c2)CC(=O)N([C@@H](C)CO)C[C@@H](C)[C@@H](CN(C)Cc2ccc(-c4ccccc4)cc2)O3)cc1,-5.13%
2,COC(=O)[C@@]1(CCS(=O)(=O)c2ccccc2)N=C(c2ccc(OCCCO)cc2)O[C@H]1c1ccccc1,-28.9% [at 50 µM]
3,N#C[C@@H]1[C@@H](c2ccc(-c3ccccc3F)cc2)[C@@H](CO)N1C(=O)C1CCC1,-6.05%
4,COc1cccc(C#Cc2ccc([C@@H]3[C@@H](C#N)N(C(=O)C4CCCCC4)[C@H]3CO)cc2)c1,-26.6%
5,O=C(CN1C(=O)c2ccccc2S1(=O)=O)c1ccc(Cl)cc1Cl,8.31% [at 50 µM]
6,C[C@@H]1CN([C@H](C)CO)C(=O)CCCn2cc(nn2)CO[C@H]1CN(C)C(=O)Nc1ccc(-c2cccs2)cc1,3.8%
7,C[C@@H]1CN([C@@H](C)CO)S(=O)(=O)c2ccc(C#C[C@@H](C)O)cc2O[C@H]1CN(C)Cc1ccc(-c2ccccc2)cc1,-5.91%
8,COc1ccc(S(=O)(=O)N2CCCCN3[C@H](CO)[C@H](c4ccc(C#CC(C)C)cc4)[C@H]3C2)cc1,17.6%
9,COc1cccc(C#Cc2ccc([C@H]3[C@@H](C#N)N(C(=O)c4ccccn4)[C@@H]3CO)cc2)c1,-14.5%
10,O=C(NCCc1ccccc1)c1ccc2c(c1)OCCCO2,-23.6% [at 50 µM]
11,C[C@H](CO)N1C[C@H](C)[C@@H](CN(C)S(=O)(=O)c2ccc(-c3ccccc3)cc2)OCc2cn(nn2)CCCC1=O,5.76%
12,O=C(CN1C(=O)c2ccccc2S1(=O)=O)c1ccccc1Cl,-6.49% [at 50 µM]
13,Cc1ccccc1OCC(=O)Nc1cccc(C(=O)O)c1,7.84% [at 50 µM]
14,CC(=O)N1CCOc2ccc(S(=O)(=O)N3CCN(c4cccc(C(F)(F)F)c4)CC3)cc21,-13.7% [at 50 µM]
15,N#C[C@H]1[C@@H](c2ccc(C#CC3CCCCC3)cc2)[C@@H](CO)N1S(=O)(=O)c1ccccc1,-24.8%
16,C[C@H](CO)N1C[C@H](C)[C@@H](CN(C)Cc2ccc(-c3ccccc3)cc2)Oc2ccc(NC(=O)C3CC3)cc2CC1=O,23.2%
17,COc1cccc(C#Cc2ccc([C@@H]3[C@@H](C#N)N(C(=O)C4CCCC4)[C@@H]3CO)cc2)c1,-18%
18,C[C@H]1CN([C@@H](C)CO)C(=O)CCCn2nncc2CO[C@@H]1CN(C)C(=O)Nc1ccc(-c2cccs2)cc1,0.845%
19,O=C1/C(=C/c2ccccc2)SC(=S)N1CC(=O)N1CCCCC1c1cccnc1 (stereo unspecified),-3.46% [at 50 µM]
20,COc1ccc(S(=O)(=O)Nc2ccc3c(c2)CC(=O)N([C@@H](C)CO)C[C@H](C)[C@@H](CN(C)Cc2ccc(C(F)(F)F)cc2)O3)cc1,-2.58%
21,C[C@H]1CN([C@@H](C)CO)C(=O)Cc2cc(NC(=O)NC3CCCCC3)ccc2O[C@@H]1CN(C)Cc1ccc(-c2ccccc2)cc1,22.3%
22,COc1cccc(-c2ccc([C@H]3[C@@H](CO)N(C(=O)Cc4ccccc4)[C@H]3C#N)cc2)c1,-16.2%
23,O=C(CCS(=O)(=O)c1ccccc1)Nc1nc2ccc(F)cc2s1,7.63% [at 50 µM]
24,CCc1cnc(N2[C@@H](C#N)[C@@H](c3ccc(C#CC(C)C)cc3)[C@@H]2CO)s1,5.79%
25,C[C@H](CO)N1C[C@H](C)[C@H](CN(C)C(=O)Nc2ccc(-c3cccs3)cc2)OCc2cnnn2CCCC1=O,3.45%
26,O=C1/C(=C/c2cccc(Br)c2)SC(=S)N1CCC(=O)N(CCO)c1ccccc1,-46.1% [at 50 µM]
